Measurements published in PubChem BioAssay (Tox21).
Results filed as inconclusive are left out. Entries that show only a call come without a potency. A number with no mark means an inactive call. Calls of active or inactive are those of the source. Calls follow the shape of the full dose curve.

Experiment: p53 small molecule agonists, cell-based qHTS assay with rat liver microsomes (AID 1963578)
In short: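 Read-out is beta-lactamase reporter fluorescence (LiveBLAzer, 2 h, room temperature, dark) in p53RE-bla cells treated 16 h at 37 C with compound, rat liver microsomes and NADPH, both 0.5 mg/mL final.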

SMILES | Potency | activation
CCCCCC/C=C/C(=O)OC | inactive | 
CCCSSCCC | inactive | 
Cc1ccc(NC(=O)N(C)C)cc1NC(=O)N(C)C | inactive | 
CCOC(=O)c1ccc(O)c(O)c1 | inactive | 
CN(C1CCCCC1)S(=O)(=O)c1ccccc1N | inactive | 
CCN(CC)CCNC(=O)c1ccc(NC(C)=O)cc1 | inactive | 
CCCCCCCCCCCCCC | inactive | 
C=CC(=O)OCCOC(=O)C=C | inactive | 
CCCCCc1cccc(=O)o1 | inactive | 
CCOC(=S)SSC(=S)OCC | inactive | 
CC(C)=CCCC(C)CCOC(=O)C(C)C (stereo unspecified) | inactive | 
CCCCCCCCCOCC1CO1 (stereo unspecified) | inactive | 
c1ccc(SCCSc2ccccc2)cc1 | inactive | 
Cc1cc(CCC(=O)OCCOCCOCCOC(=O)CCc2cc(C)c(O)c(C(C)(C)C)c2)cc(C(C)(C)C)c1O | inactive | 
Cc1[nH]cnc1-c1ccc(Cl)cc1 | inactive | 
CC(C)(CCC(=O)O)C(=O)O | inactive | 
CC(C)(C)C(=O)C(Oc1ccc(Cl)cc1)n1ccnc1 (stereo unspecified) | inactive | 
NCc1cccc(CN)c1 | inactive | 
Oc1ccc(O)c2c(O)cccc12 | inactive | 
CCC(N)(CO)CO | inactive | 
O=C(CCS)OCC(COC(=O)CCS)(COC(=O)CCS)COC(=O)CCS | inactive | 
CCOc1ccc(N)c([N+](=O)[O-])c1 | inactive | 
CC(C)C(=O)C(C)C | inactive | 
Cc1ccc(C)cc1 | inactive | 
O=C(C(=O)c1ccccc1)c1ccccc1 | inactive | 
CC(C)N=C=NC(C)C | inactive | 

SMILES | Potency | activation
C=Cc1ccccn1 | inactive | 
Clc1ccc2c(c1)Nc1ccccc1S2 | inactive | 
O=C(C(=O)c1ccco1)c1ccco1 | inactive | 
Cc1cccc(C)c1NC(=O)CN1CCCCCC1 | inactive | 
CC(C)CNCC(C)C | inactive | 
C[Si](C)O[Si](C)C | inactive | 
COc1ccc2cc3[n+](cc2c1OC)CCc1cc2c(cc1-3)OCO2 | inactive | 
CC(CN1c2ccccc2Sc2ccccc21)N(C)C (stereo unspecified) | inactive | 
C=C(C)C(=O)OCCCCCCCC(C)C | inactive | 
CC(C)(c1ccc(O)cc1)c1ccc(O)cc1 | inactive | 
C(=C\c1ccccc1)/c1ccccc1 | inactive | 
CC(C)CCOC(=O)c1ccccc1 | inactive | 
N#CC1(O)CCCCC1 | inactive | 
CC(C)(O)C(=O)c1ccc(OCCO)cc1 | inactive | 
CC/C=C/CCO | inactive | 
COC(=O)c1ccccc1C(=O)c1ccc(OCCN2CCCCC2)cc1 | inactive | 
N[C@H](C(=O)O)c1ccc(O)cc1 |  | 0.317% [at 13.6 µM]
Cc1cccc(N)n1 | inactive | 
CCOCOCC | inactive | 
Brc1cc(Br)cc(Br)c1 | inactive | 
CCCC[O][Al]([O]CCCC)[O]CCCC | inactive | 
CC(=O)S[C@H](C(=O)N[C@H]1Cc2ccccc2[C@H]2CCC[C@@H](C(=O)O)N2C1=O)C(C)C | inactive | 
O=C(O)/C=C/c1cnc[nH]1 | inactive | 
CC1(C)[C@H](C(=O)OCc2cccc(Oc3ccccc3)c2)[C@@H]1C=C(Cl)Cl | inactive | 
CC1=CC[C@@]23C[C@@H]1C(C)(C)[C@@H]2CC[C@H]3C | inactive | 
